# Screens as filed in PubChem BioAssay.
# HCV NS3h FP: blocks HCV NS3 helicase binding to DNA; inhibition, % at 100 µM; NS3h Cy5-dT15 DNA binding, fluorescence polarization; AID 687043; hit rate 1.6% among 16,000;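 active = inhibition above the average over every tested compound plus 3 SD, cut at about 40% in these data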
# Cy5 interf NS3h: enhances or quenches Cy5 fluorescence in NS3h assay. hit rate 6% among 16,000. Cy5-dT15 DNA with NS3h, fluorescence interference; actives lie on both sides; signal over control mean, under 1 quenches. fluorescence interference ratio at 100 µM. AID 720488;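 active = compound fluorescence over control fluorescence at most 0.8, a quencher, or at least a set upper limit, an enhancer; inactive = ratio between 0.8 and the set upper limit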
# HCV NS3h conf: hepatitis C NS3 helicase inhibition, confirmation; inhibition, % at 100 µM; shares compounds with HCV NS3h FP; AID 720485; hit rate 20% among 240; NS3h binding to Cy5-dT15 DNA, fluorescence polarization;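 active = percent inhibition of 50% or more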
# SSB FP counter: disrupts E. coli SSB binding to DNA in counter-screen. shares compounds with HCV NS3h FP. E. coli SSB binding Cy5-dT15, fluorescence polarization. inhibition, % at 100 µM. hit rate 40% among 240;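 active = inhibition of at least 50%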;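 note: displacers lower Cy5 polarization so higher inhibition means more SSB displaced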
# Target sequence (P0AGE0 whole entry, looked up): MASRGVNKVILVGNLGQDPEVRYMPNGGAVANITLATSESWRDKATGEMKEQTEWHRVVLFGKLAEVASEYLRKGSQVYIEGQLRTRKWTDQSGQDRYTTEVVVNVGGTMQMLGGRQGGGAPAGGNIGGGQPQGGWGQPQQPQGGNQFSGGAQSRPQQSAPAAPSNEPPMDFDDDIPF
# Cy5 SSB fluor CB: counter-screen for HCV NS3 helicase inhibitors: fluorescence interference; shares compounds with HCV NS3h FP; Cy5-dT15/E. coli SSB fluorescence interference; actives lie on both sides; fluorescence interference ratio at 100 µM; hit rate 8% among 240;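 active = fluorescence interference ratio at or above 1.2, signal boosting, or at or below 0.8, signal quenching; inactive = ratio between 0.8 and 1.2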;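 note: ratio of compound well signal to mean negative control signal so 1 means no effect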
# Cy5 fluor confirm: confirmation counter-screen for HCV NS3 helicase inhibitors: fluorescence interference; AID 720489; Cy5-dT15 DNA/NS3h fluorescence interference counterscreen; hit rate 44% among 240; shares compounds with HCV NS3h FP; fluorescence interference ratio at 100 µM, hits read low;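 active = fluorescence interference ratio at or below 0.8 quencher or at or above a set limitenhancer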;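 note: ratio of compound fluorescence to mean of negative controls so 1 means no interference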
# Starred values were filed as active, the others as inactive; . = no result shown. Rows were chosen to be rich in hits. Some 6.9% of all compounds tested hit in one or more screens of this group.
SMILES,HCV NS3h FP,Cy5 interf NS3h,HCV NS3h conf,SSB FP counter,Cy5 SSB fluor CB,Cy5 fluor confirm
COc1ccc(C2C(C(C)=O)=C(O)C(=O)N2CC2CCCO2)cc1OC (stereo not given),-4.9,1.1,.,.,.,.
O=C(O)COc1ccc(/C=C2\C(=O)NN(c3ccccc3)C2=O)cc1,11.9,0.969,.,.,.,.
O=C1N=c2ccccc2=C1N=Nc1nc(O)c(-c2c(O)[nH]c3ccccc23)s1,124.3*,0.397*,14.0,32.0,0.756*,0.733*
Nc1nonc1-n1nnc(CN2CCOCC2)c1CN1CCOCC1,10.9,1.07,.,.,.,.
C=CCOC(=O)C1=C(C)NC(C)=C(C(=O)OCC=C)C1c1ccc(O)c(OCC)c1,13.3,0.879,.,.,.,.
Cc1nnc(C)n1/N=C\c1ccc(Cl)c([N+](=O)[O-])c1,-6.2,0.945,.,.,.,.
Cc1ccc(S(=O)(=O)C(=O)Nc2cccc3nsnc23)cc1,-1.9,1.04,.,.,.,.
O=C(Oc1ccc(Cl)cc1)c1c(F)cccc1F,1.3,0.944,.,.,.,.
N#CC1=C(S)NC(=O)C(C#N)C12CCCCC2 (stereo not given),43.6*,0.957,19.3,39.3,0.94,0.901
Cc1ccc(N(Cc2ccc(C(=O)NCCSc3ccc(Cl)cc3)cc2)S(C)(=O)=O)cc1C,0.0,0.934,.,.,.,.
O=C1NC(=S)N(c2ccc(Br)cc2)C(=O)/C1=C/c1ccc(N2CCOCC2)o1,-1.6,0.981,.,.,.,.
CCN(CC)C(=O)CN(c1cc(Cl)ccc1OC)S(=O)(=O)c1ccc(C)c([N+](=O)[O-])c1,11.8,1.08,.,.,.,.
COc1ccc(OC)c(N2C(=O)NC(=O)/C(=C/C=C/c3ccccc3)C2=O)c1,48.8*,0.922,21.4,32.0,0.977,0.827
CCOC(=NS(=O)(=O)c1ccc(Br)cc1)c1ccccc1,6.0,0.989,.,.,.,.
CCOc1cc(/C=C(\C#N)c2nn(CCO)c(N)c2C#N)cc(Br)c1OC,-17.7,0.986,.,.,.,.
COCCOC(=O)c1c(C)oc2ccc(OCc3ccc([N+](=O)[O-])cc3)cc12,12.5,0.893,.,.,.,.
CSCCC(NC(=O)c1ccccc1)C(=O)OCC(=O)Nc1nnc(C)s1 (stereo not given),-0.3,1.07,.,.,.,.
C=CCSC1=C(C#N)C2(CCCCC2)C(C#N)C(=O)N1 (stereo not given),3.2,1.02,.,.,.,.
CN(C)c1ccc(/C=C2\C(=O)NC(=S)N(c3ccc(Br)cc3)C2=O)cc1,63.7*,1.27*,20.3,96.4*,1.23*,0.874
Cc1ccc(C(=O)Nc2cccc3ccccc23)o1,4.2,0.968,.,.,.,.
CC(=O)Oc1cccc(N2C(=O)c3ccc(C(=O)c4ccc5c(c4)C(=O)N(c4cccc(OC(C)=O)c4)C5=O)cc3C2=O)c1,40.7*,0.993,2.3,11.4,0.98,0.915
